Records with an inconclusive call do not appear. Calls of active or inactive are those of the source. The call rests on the fitted dose curve; in most records, active means well fitted inhibition curve with a large enough effect; inconclusive means small, poorly fitted or top-dose-only effect; inactive means flat fitted curve, though single readings scatter.
Assays:
[1] = tested on: CRL-7250; assay: Cytotoxic Profiling of Annotated Libraries Using Quantitative High-Throughput Screening (AID 1296008); details: Five cell lines viability, CellTiter-Glo ATP luminescence, 48-72 h; max response: active compounds read low; on max response: on the % scale 0 is the no-effect control and ±100 the full control effect
In short: (§1)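 Cells exposed to compounds for 48 or 72 hr at 37 degrees Celsius. Viability read as ATP-coupled luminescence with CellTiter-Glo after 10 min at room temperature.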

[2] = tested on: HaCat; assay: as above; details: Five cell lines viability, CellTiter-Glo ATP luminescence, 48-72 h; max response: active compounds read low
In short: as §1

[3] = tested on: KB-3-1; assay: as above; details: Five cell lines viability, CellTiter-Glo ATP luminescence, 48-72 h; max response: active compounds read low
In short: as §1

[4] = tested on: NIH3T3; assay: as above; details: Five cell lines viability, CellTiter-Glo ATP luminescence, 48-72 h; max response: active compounds read low
In short: as §1

[5] = tested on: HACAT; assay: qHTS assay to identify novel small-molecules to repurpose for Merkel cell carcinoma treatment (AID 1296009); details: MCC and control cell lines, CellTiter-Glo viability, 72 h; at 44.8 µM (top of the series) unless noted
In short: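 Cells were incubated with compound for 72 hr at 37 degree celsius before CellTiter-Glo addition. Luminescence was normalized with no-cell wells as full cytotoxicity and DMSO as baseline.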

Measured: max response
Further: nearly all actives have a fitted effect of over 60% in size.

CC(C)(C)NC(=O)[C@H]1CC[C@H]2[C@@H]3CC[C@H]4NC(=O)CC[C@]4(C)[C@H]3CC[C@]12C
inactive: [1] -10.4% | [2] | [3] -6.73% | [4] -8.88% | [5]

O=C(O)c1cc(N(Cc2ccc(C3CCCCC3)cc2)C(=O)c2ccc(Oc3ccccc3)cc2)ccc1O
inactive: [1] -16.9% | [2] | [3] | [4] -0.211% | [5]

CC(NCCCc1cccc(C(F)(F)F)c1)c1cccc2ccccc12 (stereo not given)
inactive: [1] 1.05% | [2] | [3] -6.75% | [4] 3.68% | [5] inactive [at 17.4 µM]

O=C1COC2(CCN(S(=O)(=O)c3ccc(-c4ccc5cccnc5c4)cc3)CC2)CN1C1CC1
inactive: [1] -2.24% | [2] | [3] 7.72% | [4] -10.8% | [5]

C=C1CCCC2(C)CCC(C(C)(C)OC3OC(C)C(O)C(O)C3OC(=O)/C(C)=C\C)CC12 (stereo not given)
inactive: [1] 3.11% | [2] | [3] -8.14% | [4] | [5] inactive [at 17.4 µM]

C/C=C(/C)C(=O)OC1C=C2C3C(C)C(C)C(OC(=O)C(C)C(C)O)CC3(C)CCC2(C)C2(C)CC(OC(C)=O)C3C(C)(C)C(O)C(=O)CC3(C)C12 (stereo not given)
inactive: [1] 0.415% | [2] | [3] 5.54% | [4] -9.86% | [5] inactive [at 17.4 µM]

CC1=CC2/C=C(\C)CCC(O)C/C=C/C(=O)OC23C(=O)NC(CC(C)C)C3C1C (stereo not given)
inactive: [1] -1.17% | [2] | [3] | [4] | [5] inactive [at 17.4 µM]

— PubChem BioAssay (NCATS)
